# Screening results (PubChem BioAssay)
# HGIII-sPLA2 inh = Inhibits HGIII-sPLA2 liposome hydrolysis, primary screen | Q9NZ20 | QFRET BODIPY PC-A2 liposome hydrolysis, fluorescence | inhibition, % at 12.2 µM | 0.56% of 370,000 active | AID 743126;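 active = inhibition above mean plus 3 SD of compounds lying within the high and low control bounds, cut at about 19% in these data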
# ADAM10 inh = inhibitors of human ADAM10; O14672; recombinant ADAM10, EDANS/DABCYL FRET peptide cleavage, 3 h; inhibition, % at 7 µM; 0.62% of 370,000 active; AID 720582;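 active = inhibition above a per-campaign cutoff equal to the mean of compounds falling between control-based bounds plus 3 SD, cut at about 20% in these data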
# ADAM17 inh = inhibits human ADAM17 | 0.83% of 370,000 active | P78536 | inhibition, % at 6.95 µM | recombinant ADAM17, EDANS/DABCYL FRET peptide cleavage;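 active = inhibition above the mean of compounds lying between control limits plus 3 SD, set per campaign, cut at about 8.5% in these data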
# PLCg1 inh = inhibitors of human phospholipase C gamma1; purified PLC-gamma1, fluorogenic substrate, fluorescence; inhibition, % at 12.2 µM; 0.84% of 370,000 active; in the data active = inhibition above about 9.5%
# Target sequence (P19174 whole entry, looked up): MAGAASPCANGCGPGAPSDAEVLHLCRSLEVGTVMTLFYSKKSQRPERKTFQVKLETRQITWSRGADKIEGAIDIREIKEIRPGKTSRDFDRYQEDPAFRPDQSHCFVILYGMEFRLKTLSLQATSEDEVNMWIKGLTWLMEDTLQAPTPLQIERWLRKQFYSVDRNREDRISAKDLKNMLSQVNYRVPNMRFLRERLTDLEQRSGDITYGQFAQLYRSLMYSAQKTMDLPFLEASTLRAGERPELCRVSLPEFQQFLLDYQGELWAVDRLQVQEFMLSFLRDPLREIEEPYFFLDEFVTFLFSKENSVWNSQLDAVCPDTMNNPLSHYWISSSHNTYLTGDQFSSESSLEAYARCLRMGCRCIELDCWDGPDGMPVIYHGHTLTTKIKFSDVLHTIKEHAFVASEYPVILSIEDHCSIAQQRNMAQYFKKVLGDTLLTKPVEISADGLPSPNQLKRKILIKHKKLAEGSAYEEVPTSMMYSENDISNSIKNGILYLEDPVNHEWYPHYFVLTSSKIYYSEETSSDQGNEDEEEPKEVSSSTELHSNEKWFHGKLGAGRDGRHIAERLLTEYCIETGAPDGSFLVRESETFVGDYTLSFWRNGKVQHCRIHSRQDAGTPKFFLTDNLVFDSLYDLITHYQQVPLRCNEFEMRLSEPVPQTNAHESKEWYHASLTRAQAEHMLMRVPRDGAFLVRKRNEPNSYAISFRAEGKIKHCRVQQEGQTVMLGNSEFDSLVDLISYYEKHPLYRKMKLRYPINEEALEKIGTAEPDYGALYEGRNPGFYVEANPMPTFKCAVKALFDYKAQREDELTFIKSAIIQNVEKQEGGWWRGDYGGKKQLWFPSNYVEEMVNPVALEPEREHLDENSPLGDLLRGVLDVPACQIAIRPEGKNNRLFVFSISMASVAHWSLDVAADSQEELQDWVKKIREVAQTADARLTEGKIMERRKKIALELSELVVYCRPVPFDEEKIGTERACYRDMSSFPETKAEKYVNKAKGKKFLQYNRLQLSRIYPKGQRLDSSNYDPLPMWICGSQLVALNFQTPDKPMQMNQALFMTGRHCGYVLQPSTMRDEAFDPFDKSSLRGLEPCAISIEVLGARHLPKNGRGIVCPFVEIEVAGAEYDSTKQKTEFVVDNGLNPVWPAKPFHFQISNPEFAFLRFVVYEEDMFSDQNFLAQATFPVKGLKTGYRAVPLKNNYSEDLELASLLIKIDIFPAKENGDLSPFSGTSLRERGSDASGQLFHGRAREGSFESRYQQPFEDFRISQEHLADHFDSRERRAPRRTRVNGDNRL
# PLC-beta3 inh = blocks human PLC-beta3 enzyme activity. Q01970. Purified PLC-beta3, fluorogenic substrate, fluorescence. inhibition, % at 12.2 µM. 0.18% of 370,000 active. AID 720704; in the data active = inhibition above about 11%
# KLK7 zymogen act = activates the human kallikrein-7 zymogen; P49862; purified proKLK7, EDANS-DABCYL substrate fluorescence; 100% is mature enzyme control, 0% vehicle; activation, % at 7 µM; 0.9% of 370,000 active; AID 652039;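 active = activation above the mean of all tested compounds plus 3 SD, computed per campaign excluding outliers beyond control limits, cut at about 13% in these data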
# sPLA2 confirm = human GIII-sPLA2 inhibition, confirmation | shares compounds with HGIII-sPLA2 inh | recombinant hGIII-sPLA2, BODIPY PC-A2 QFRET fluorescence | inhibition, % at 12.2 µM | 34% of 2,000 active | AID 743280;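 active = mean inhibition across triplicates above the hit cutoff set in the earlier primary screen, cut at about 19% in these data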
# 535nm interf = 535nm fluorescence interference, HGIII-sPLA2 counter-screen | shares compounds with HGIII-sPLA2 inh | BODIPY FL product fluorescence interference, QFRET | inhibition, % at 12.2 µM | 8.5% of 2,000 active;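 active = average inhibition above the solvent-only control mean plus 3 SD, cut at about 6% in these data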
# BODIPY interf DR = 535nm optical interference dose response, HGIII-sPLA2 counter-screen; shares compounds with HGIII-sPLA2 inh; BODIPY FL product fluorescence interference, cell-free; IC50, µM; 240 tested, under 10 active;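 active = IC50 at or below 10 µM; inactive = IC50 above 10 µM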
# Numbers stand for hits; . = inactive; / = no result shown. Most compounds without a hit are left out; they make up all but 3.4% or so of the library.
SMILES,HGIII-sPLA2 inh,ADAM10 inh,ADAM17 inh,PLCg1 inh,PLC-beta3 inh,KLK7 zymogen act,sPLA2 confirm,535nm interf,others
CN1C(=O)c2cc(NC(=O)C3CC3)ccc2OC[C@H]2O[C@@H](CC(=O)NC3CCC3)CC[C@@H]21,.,.,.,.,.,.,/,/,
Cc1ccccc1C(=O)N[C@@H](Cc1cccnc1)C(=O)N1CCC[C@H]1C(=O)NCCc1ccccc1Cl,.,.,.,.,.,.,/,/,
O=C(CNc1cccc2ccccc12)N/N=C/c1ccc(C(=O)O)cc1,.,.,.,.,.,.,/,/,
Cc1ccc(C)c(SCC(=O)Nc2cccc(S(=O)(=O)NC3=NCCCCC3)c2)c1,.,.,.,.,.,.,/,/,
CCNC(=S)NNC(=O)c1cccc(Br)c1,22,.,.,.,.,.,33,.,
CCCCC(=O)Oc1cc(C)[nH]c(=O)c1[N+](=O)[O-],21,.,.,.,.,.,.,.,
CC(=O)c1c(C)[nH]c(C(=O)Nc2cccc(C(F)(F)F)c2)c1C,.,.,.,.,.,.,/,/,
Cc1c(NC(=S)N/N=C/c2ccc(Br)cc2)c(=O)n(-c2ccccc2)n1C,20,.,.,.,.,.,20,.,
CN(CCc1ccccn1)C(=O)c1ccc(Sc2ccccc2Cl)c([N+](=O)[O-])c1,.,.,.,.,.,.,/,/,
Cc1ccc(S(=O)(=O)N(C)C)cc1NC(=O)C1CCCC1,.,.,.,.,.,.,/,/,
COC(=O)[C@]12C[C@H](CC(=O)N3CCOCC3)C(=O)N(Cc3ccco3)C1=C[C@H](COCc1ccccc1)O[C@@H]2C,.,.,.,.,.,.,/,/,
O=C(Nc1ccc(N2CCCCCC2)cc1)c1ccc[nH]1,22,.,.,.,.,.,34,.,BODIPY interf DR=.
O=C(Nc1cccc(C(F)(F)F)c1)OC1CC2CC1[C@H]1CCCCN1[C@H]2Cc1ccccc1 (some centres not stated),.,.,.,.,.,.,/,/,
CN(C)c1ccc(C(=S)Nc2ccccc2)cc1,22,.,.,.,.,.,21,.,
CCCCOc1ccc(C(C)NC(=O)C2CCCN(S(=O)(=O)CCC)C2)cc1 (configuration not stated),20,.,.,.,.,.,.,.,
NC(=Nc1nc(-c2ccccn2)cc2ccccc12)c1ccccn1,20.9,.,.,.,.,.,.,.,
Cc1ccc(C)c(OCc2n[nH]c(=S)o2)c1,24.5,.,.,.,.,.,.,.,
COc1ccc(C2CCCN2C(=S)Nc2cccc(Cl)c2)cc1OC (configuration not stated),.,.,.,.,.,.,/,/,
CC(C)(C)C(=O)Nc1ccc(Sc2ccc([N+](=O)[O-])cc2)cc1,.,.,.,.,.,.,/,/,
COc1ccc2c(c1)CN1CN(Cc3ccccc3)S(=O)(=O)CC21 (configuration not stated),.,.,.,.,.,.,/,/,
CC(C)C(=O)N1CC[C@H]2[C@H](CCCN2Cc2ccccc2)C1,.,.,.,.,.,.,/,/,
O=C(C1CCN(c2ncnc3c2sc2cccc(F)c23)CC1)N1CCCCC1,.,.,.,.,.,.,/,/,
CCOC(=O)CNc1ncc([N+](=O)[O-])cc1C#N,21.6,.,.,.,.,.,.,.,
Cc1ccc(CNC(=O)C2CCCN(c3nc4ccccc4o3)C2)cc1 (configuration not stated),19.5,.,.,.,.,.,.,.,
COC(=O)[C@@]12CCCCC=C1N(CCc1ccc(Cl)cc1)C(=O)[C@H]2CC(=O)NCC12CC3CC(CC(C3)C1)C2,.,.,.,.,.,.,/,/,
SMILES,HGIII-sPLA2 inh,ADAM10 inh,ADAM17 inh,PLCg1 inh,PLC-beta3 inh,KLK7 zymogen act,sPLA2 confirm,535nm interf,others
CCOc1ccc(/C=C2\NC(=S)NC2=O)cc1,23.7,.,.,.,.,.,23.3,.,
CCn1c(-c2c[nH]c3ccccc23)n[nH]c1=S,24.0,.,.,.,.,.,.,.,
COc1ccc(NC(=O)N2CCC(N(C)CCC(C)C)CC2)cc1OC,.,.,.,.,.,.,/,/,
COC(=O)C1CN(Cc2ccccc2)CCS(=O)(=O)N1Cc1ccccc1F (configuration not stated),.,.,.,.,.,.,/,/,
COc1ccc(C#CCN(C)/C(N)=N/C(=O)OCc2ccccc2)cc1,.,.,.,.,.,.,/,/,
O=C(Nc1nnc(-c2ccccc2F)s1)C1CCN(S(=O)(=O)c2ccc(Cl)cc2)CC1,23.1,.,.,.,.,.,.,.,
OC1c2cc(Br)ccc2N=C2CCCCCN21 (configuration not stated),20.1,.,.,.,.,.,.,.,
CCC(Sc1nc2ccccc2s1)C(=O)Nc1nnc(C)s1 (configuration not stated),19,.,.,.,.,.,.,.,
Cc1cnc(NC(=O)CSc2nnc(C)n2N)s1,21.8,.,.,.,.,.,.,.,
CNc1ccc(-c2cccc(C(C)=O)c2)cn1,.,.,.,.,.,.,/,/,
CSC1=N/C(=C/c2cccnc2)C(=O)N1Cc1ccc(Cl)cc1,32,.,.,.,.,.,.,.,
CCC1CCCCN1C(=S)NCc1ccccc1 (configuration not stated),23.6,.,.,.,.,.,.,.,
Nc1nnc(SCc2ccc(Cl)cc2)s1,.,.,.,.,.,.,/,/,
Cn1c(=O)c2c(ncn2CC(=O)OCC(=O)NC(c2ccccc2)c2ccccc2)n(C)c1=O,21.1,.,.,.,.,.,.,.,
CCOc1cc(S(=O)(=O)Nc2ccccc2CC)ccc1Cl,.,.,.,.,.,.,/,/,
COc1ccc(NC(=O)c2cccnc2NCCc2ccccc2)cc1,.,.,.,.,.,.,/,/,
Cc1c(C)n(CCC#N)c2ccccc12,21,.,.,.,.,.,.,.,
O=C(C1CCCN1S(=O)(=O)c1ccc(Br)s1)N1CCc2ccccc2C1 (configuration not stated),.,.,.,.,.,.,/,/,
Cc1nn(C)c(C(=O)NNC(=S)NC2CCCCC2)c1Br,22.7,.,.,.,.,.,21.7,.,
COc1cc(C2C3C(=O)N(Cc4ccccc4)C(=O)C3ON2c2ccccc2)cc(OC)c1OC (configuration not stated),.,.,.,.,.,.,/,/,
CN(Cc1ccccc1)C(=O)CN1C(=O)NC2(CCCC2)C1=O,.,.,.,.,.,.,/,/,
O=C(CCc1ccccc1)NC(c1cccs1)c1cc(Cl)c2cccnc2c1O (configuration not stated),23,.,.,.,.,.,.,.,
Cc1c(NC(=S)N/N=C\c2ccccc2O)c(=O)n(-c2ccccc2)n1C,34,.,.,.,.,.,.,.,
